The nature of assay [1]: anti-His antibody binders, primary screen, artefact control for SMM control protein annotation, biochemical, small-molecule microarray, 635 nm fluorescence (AID 1128).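 Also: score merges feature fluorescence with signal-to-noise for each printed compound spot.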 As to conditions: anti-His Alexa647 antibody binding, higher = more signal.
Assay [2] concerns Human papillomavirus type 1a E7 protein (residues 1-88). Nature of the assay: HPV1a E7 small-molecule binders, primary screen, biochemical, small-molecule microarray, residues 1-88, 635 nm (AID 1129). The settings on record: small-molecule microarray binding, fluorescence 635 nm; higher = more signal.
Assay [3] has as its target Focal adhesion kinase 1 (Homo sapiens) (UniProt Q05397). Nature of the assay: small-molecule microarray binders of FAK, primary screen, biochemical, 635/667 nm fluorescence, BSA, DTT (AID 1130).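 Also: composite of spot emission at 667 nm and signal to noise over triplicate slides.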 As to conditions: PTK2 binding, 635 nm fluorescence, higher = more signal.
Assay [4] concerns Fibrinogen (Alexa647-labelled). Put plainly: fibrinogen binders on compound microarrays, profiling panel, artefact control for SMM control-protein annotation, biochemical, small-molecule microarray, 635/667 nm fluorescence (AID 1131).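 Also: z-score merges 667 nm fluorescence with per-spot signal-to-noise over triplicate slides.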 As to conditions: fibrinogen-A647 binding fluorescence, higher = more signal.
Assay [5] deals with Follistatin (Homo sapiens) (UniProt P19883). Nature of the assay: follistatin binders on small-molecule microarrays, primary screen, biochemical, small-molecule microarray, 635/667 nm fluorescence (AID 1132). As to conditions: FST binding, 635 nm fluorescence, higher = more signal.
Assay [6] deals with Fibroblast growth factor 2 (Homo sapiens) (UniProt P09038). Put plainly: FGF2 binders on small-molecule microarrays, primary screen, biochemical, small-molecule microarray, 635/667 nm fluorescence (AID 1133). As to conditions: small-molecule microarray binding, FGF2, fluorescence 635/667; higher = more signal.
Assay [7] can be described thus: mitochondrial membrane potential change in A549 cells, profiling panel, cell-based, JC-1 fluorescence, basal, 24 h, 100 nL (AID 1138).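 Also: A549 lung adenocarcinoma cells under basal conditions with no added stimulus; test concentration not given here.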 As to conditions: higher = more signal.
The test system of the next assay is Lefty1. Nature of the assay: Lefty1 binders on small-molecule microarrays, primary screen, biochemical, small-molecule microarray, 635/667 nm fluorescence (AID 1139). The settings on record: small-molecule microarray binding, fluorescence 635/667; higher = more signal.
The test system of assay [8] is wheat germ agglutinin (Triticum aestivum), Alexa647-labelled. Put plainly: wheat germ agglutinin binders on compound microarrays, profiling panel, artefact control for SMM control-protein annotation, biochemical, small-molecule microarray, 635/667 nm fluorescence (AID 1140).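 Also: score merges 667 nm feature emission with signal to noise over triplicate slides.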 The settings on record: WGA-A647 binding, 635 nm fluorescence, higher = more signal.
The target in assay [9] is Luciferin 4-monooxygenase (Photinus pyralis) (UniProt P08659). Put plainly: firefly luciferase enzyme inhibitors, primary screen, biochemical, luminescence, purified enzyme, 2006 set (AID 1141).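 Also: cell-free assay with purified firefly luciferase at 100 ng per well in PBS; test concentration not given here.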 The settings on record: SteadyGlo luminescence, 30 min, higher = more signal, called active from +8 up or from −8 down.
For assay [10], the system named is Wnt5a (protein binding on small-molecule microarray). Nature of the assay: Wnt5a binders on small-molecule microarray, primary screen, biophysical, 635/667 nm fluorescence (AID 1142).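 Also: fluorescence read at 667 nm with signal to noise per printed feature.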 As to conditions: 635 nm fluorescence, higher = more signal.
Assay [11] can be described thus: cell viability in Huh7 cells, primary screen, cytotoxicity control for HCV replication inhibitor project, CellTiter-Glo luminescence, basal, 48 h (AID 1143).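 Also: Huh7 hepatoma cells carrying a hepatitis C replication reporter with no stimulus; test concentration not given here.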 The settings on record: Huh7 HCV replicon, higher = more signal, called active from +8 up or from −8 down. On the technique in general: In ATP-based viability assays light output follows the ATP content of the culture.

Assay [12] can be described thus: P. aeruginosa biofilm formation inhibitors, primary screen, PAO1 strain, BacTiter-Glo luminescence, LB-PBS (AID 1144). The settings on record: 12 h, higher = more signal.
Assay [13] in a line: CREB reporter modulators without forskolin, primary screen, cell-based, PC12, CRE-LacZ reporter, unstimulated (AID 1145). As to conditions: no forskolin, luminescence, 4.5 h, higher = more signal, called active from +8 up or from −8 down.
Assay [14] in a line: CREB reporter modulators under forskolin, primary screen, cell-based, PC12, CRE-LacZ reporter, forskolin-stimulated (AID 1146).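 Also: PC12 cells with 6xCRE LacZ reporter stimulated by forskolin 10 µM; beta-galactosidase reporter signal reflecting CREB driven transcription.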 The settings on record: luminescence, 4.5 h, higher = more signal, called active from +8 up or from −8 down.
In assay [15] the target is Streptavidin (Streptomyces avidinii) (UniProt P22629). Nature of the assay: streptavidin binders on small-molecule microarray, primary screen, artefact control for SMM compound annotation, biophysical, 635/667 nm fluorescence (AID 1147).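 Also: signal reflects streptavidin binding to arrayed compounds as a control protein.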 The settings on record: streptavidin binding, higher = more signal.
Assay [16] can be described thus: small-molecule binders of probe aInhba, primary screen, biochemical, small-molecule microarray, 635/667 nm fluorescence (AID 1148).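 Also: score merges 667nm spot fluorescence with signal-to-noise for antibody binding to printed compounds.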 The settings on record: higher = more signal.
The target in assay [17] is Torsin-1A (Homo sapiens) (UniProt O14656). Nature of the assay: torsin A binders from cell lysate, primary screen, small-molecule microarray, wild-type, 635/667 nm (AID 1149). The settings on record: COS7 hTOR1A-WT lysate, 635 nm fluorescence, higher = more signal.
Assay [18] has the same target. Put plainly: small-molecule binders of mutant TOR1A in lysate, primary screen, cell lysate, small-molecule microarray, COS7 lysate, 635/667 nm fluorescence (AID 1150).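 Also: score pools 667 nm emission and signal to noise measuring lysate protein binding.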 The settings on record: COS7 hTOR1A mutant lysate, 635 nm fluorescence, higher = more signal.
Assay [19] concerns Sonic hedgehog protein (Shh). Nature of the assay: small-molecule binders of Shh protein, primary screen, biochemical, small-molecule microarray, 635/667 nm fluorescence (AID 1151).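 Also: Shh protein binding to compounds spotted on small-molecule microarray slides; score combines spot fluorescence intensity with signal-to-noise across triplicate slides.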 The settings on record: small-molecule microarray binding, 635 nm fluorescence; higher = more signal.

Each structure is given as a SMILES string. Activity calls are given as the source filed them. Unless noted, no rule for the calls is given here.

Streptavidin (Streptomyces avidinii), sequence (P22629 whole entry, looked up): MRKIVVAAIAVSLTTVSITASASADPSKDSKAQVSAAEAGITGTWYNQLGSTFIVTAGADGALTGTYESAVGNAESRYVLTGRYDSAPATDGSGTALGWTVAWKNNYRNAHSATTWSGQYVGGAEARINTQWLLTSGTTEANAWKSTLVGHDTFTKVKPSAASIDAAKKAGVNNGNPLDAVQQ
Torsin-1A (Homo sapiens), sequence (O14656 whole entry, looked up): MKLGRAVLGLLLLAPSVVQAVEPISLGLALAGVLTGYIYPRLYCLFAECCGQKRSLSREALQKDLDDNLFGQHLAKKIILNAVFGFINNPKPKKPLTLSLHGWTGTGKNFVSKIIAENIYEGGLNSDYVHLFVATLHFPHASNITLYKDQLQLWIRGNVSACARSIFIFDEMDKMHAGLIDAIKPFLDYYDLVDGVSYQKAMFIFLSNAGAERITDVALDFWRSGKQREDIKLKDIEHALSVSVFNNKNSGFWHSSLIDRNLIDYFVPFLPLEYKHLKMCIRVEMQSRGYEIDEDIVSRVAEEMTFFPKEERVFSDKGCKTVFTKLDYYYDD
Luciferin 4-monooxygenase (Photinus pyralis), sequence (P08659 whole entry, looked up): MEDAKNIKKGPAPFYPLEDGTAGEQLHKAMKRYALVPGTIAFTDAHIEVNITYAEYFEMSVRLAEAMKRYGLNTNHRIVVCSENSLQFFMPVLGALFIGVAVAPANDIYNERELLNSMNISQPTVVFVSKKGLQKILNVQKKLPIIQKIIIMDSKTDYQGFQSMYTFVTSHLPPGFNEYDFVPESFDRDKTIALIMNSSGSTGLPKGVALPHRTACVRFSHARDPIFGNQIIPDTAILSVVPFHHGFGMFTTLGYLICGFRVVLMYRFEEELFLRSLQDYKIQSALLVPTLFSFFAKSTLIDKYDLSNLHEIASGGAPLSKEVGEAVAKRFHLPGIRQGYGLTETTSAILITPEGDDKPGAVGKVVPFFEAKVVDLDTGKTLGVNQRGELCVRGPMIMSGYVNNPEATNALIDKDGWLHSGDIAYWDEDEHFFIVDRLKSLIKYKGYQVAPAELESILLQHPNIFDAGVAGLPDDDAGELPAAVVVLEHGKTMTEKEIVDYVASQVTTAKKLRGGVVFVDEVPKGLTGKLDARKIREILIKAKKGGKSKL
Fibroblast growth factor 2 (Homo sapiens), sequence (P09038 whole entry, looked up): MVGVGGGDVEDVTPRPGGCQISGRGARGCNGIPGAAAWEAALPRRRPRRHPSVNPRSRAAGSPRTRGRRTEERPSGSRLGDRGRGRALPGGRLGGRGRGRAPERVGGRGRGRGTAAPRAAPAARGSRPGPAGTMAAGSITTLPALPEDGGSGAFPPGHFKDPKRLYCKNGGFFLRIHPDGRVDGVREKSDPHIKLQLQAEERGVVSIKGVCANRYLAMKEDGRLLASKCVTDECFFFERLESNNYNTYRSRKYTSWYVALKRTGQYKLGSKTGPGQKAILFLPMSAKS
Follistatin (Homo sapiens), sequence (P19883 whole entry, looked up): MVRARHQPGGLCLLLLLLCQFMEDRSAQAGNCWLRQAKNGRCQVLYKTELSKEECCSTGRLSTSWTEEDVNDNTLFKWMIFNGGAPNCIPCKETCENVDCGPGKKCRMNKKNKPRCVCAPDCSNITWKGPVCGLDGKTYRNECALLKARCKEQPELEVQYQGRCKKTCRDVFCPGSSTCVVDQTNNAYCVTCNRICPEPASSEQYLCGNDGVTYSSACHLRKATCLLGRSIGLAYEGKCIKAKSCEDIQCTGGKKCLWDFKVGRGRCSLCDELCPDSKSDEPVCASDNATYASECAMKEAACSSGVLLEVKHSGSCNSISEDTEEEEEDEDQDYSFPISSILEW
Focal adhesion kinase 1 (Homo sapiens), sequence (Q05397 whole entry, looked up): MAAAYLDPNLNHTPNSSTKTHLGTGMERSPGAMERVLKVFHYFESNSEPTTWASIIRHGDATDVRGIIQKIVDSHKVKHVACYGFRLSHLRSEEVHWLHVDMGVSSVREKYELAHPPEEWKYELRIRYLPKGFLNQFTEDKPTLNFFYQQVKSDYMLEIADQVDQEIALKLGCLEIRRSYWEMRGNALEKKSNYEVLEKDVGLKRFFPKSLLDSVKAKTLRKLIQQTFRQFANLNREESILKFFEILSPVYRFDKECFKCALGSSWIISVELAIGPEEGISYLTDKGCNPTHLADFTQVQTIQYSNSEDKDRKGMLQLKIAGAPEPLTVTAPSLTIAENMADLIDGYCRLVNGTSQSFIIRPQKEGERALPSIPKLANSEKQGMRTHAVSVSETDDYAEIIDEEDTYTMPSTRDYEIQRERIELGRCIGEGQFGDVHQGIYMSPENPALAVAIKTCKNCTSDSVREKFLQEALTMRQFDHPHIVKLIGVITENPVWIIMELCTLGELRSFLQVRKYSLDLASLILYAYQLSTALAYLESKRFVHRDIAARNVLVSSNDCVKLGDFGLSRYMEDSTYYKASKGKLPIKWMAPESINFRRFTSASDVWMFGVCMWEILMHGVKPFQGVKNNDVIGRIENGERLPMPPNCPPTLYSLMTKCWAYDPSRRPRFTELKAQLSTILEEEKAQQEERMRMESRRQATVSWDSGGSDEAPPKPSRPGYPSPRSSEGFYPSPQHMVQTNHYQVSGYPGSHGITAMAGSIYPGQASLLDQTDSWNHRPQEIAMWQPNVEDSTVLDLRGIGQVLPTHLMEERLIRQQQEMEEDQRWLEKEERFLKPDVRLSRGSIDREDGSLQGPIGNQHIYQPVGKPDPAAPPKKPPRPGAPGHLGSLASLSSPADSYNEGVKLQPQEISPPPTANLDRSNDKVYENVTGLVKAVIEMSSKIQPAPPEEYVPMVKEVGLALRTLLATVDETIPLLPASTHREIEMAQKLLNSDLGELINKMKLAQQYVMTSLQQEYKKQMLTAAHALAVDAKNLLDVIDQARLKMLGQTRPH

Take `C=C(CCCC)C(=O)CC[C@H](OC(=O)c1ccccc1-c1ccccc1C(=O)O)c1ccc(CO)o1`: the composite z-score in assay [1] is 1.22; in assay [2], 1.22; in assay [3] it was -0.116; in assay [4] it was 0.954; in assay [5], 1.1; in assay [6] it was 0.905. In addition, the composite z-score with Lefty1 turned out to be 1.57; in assay [8] it was 1.14; in assay [10] it was 0.123; in assay [15], 1.5; in assay [16], 0.0154; in the assay with Torsin-1A (Homo sapiens) [17], 0.472. For the same compound, the composite z-score in the assay with Torsin-1A (Homo sapiens) [18] was found to be 0.622; in assay [19], 1.99. In addition, the z-score was -0.541 in assay [7]; -1.96 (inactive) in [9]; 0.0343 (inactive) in [11]; -0.976 (inactive) in assay [12]; -0.177 (inactive) in assay [13]; -0.56 (inactive) in assay [14].
As to `COCC1=C([C@H](O)CCc2ccccc2)[C@H](CO)[C@@H]2C(=O)N(Cc3ccccc3)C(=O)[C@@H]2C1`, the composite z-score in assay [1] is -0.219; in assay [2], -0.0814; in [3], 0.0916; in assay [4], 0.292; in assay [5], 0.444; in assay [6] it was 0.0451. The composite z-score is 0.448 in the assay on Lefty1; 0.131 in [8]; 0.0713 in [10]; -0.0218 in assay [15]; -0.0759 in assay [16]; -0.305 in the assay with Torsin-1A (Homo sapiens) [17]. Further, the composite z-score with Torsin-1A (Homo sapiens) [18] amounted to 0.767; in [19] it was 1.03. Besides, the z-score in [7] was 0.68; in [9], 0.24 (inactive); in [11] it was -0.979 (inactive); in assay [12], -0.771 (inactive); in assay [13], 0.586 (inactive); in assay [14] it was -0.0417 (inactive).
On to `O=c1cccc(-c2ccccc2)o1`, for which the composite z-score in assay [1] was -0.192; in assay [2] it was -0.377; in [3], 0.192; in assay [4], -0.468; in assay [5], 0.145; in assay [6], -0.417. In addition, the composite z-score is -0.57 in the assay with Lefty1; 0.143 in [8]; -0.299 in [10]; -0.386 in assay [15]; -0.204 in [16]; 0.0936 in the assay with Torsin-1A (Homo sapiens) [17]. Also, the figures for the composite z-score (in the assay with Torsin-1A (Homo sapiens) [18]; in assay [19]) were 0.274 and -0.379, respectively. The z-score in [7] was 0.103; in [9], 0.616 (inactive); in assay [11], 0.423 (inactive); in assay [12], 1.55 (inactive); in assay [13], -0.723 (inactive); in [14], 0.137 (inactive).
With `C#C[C@H]1Oc2ccccc2S(=O)(=O)N2CCC[C@@H]12`, the composite z-score in [1] is -0.233; in [2], -0.704; in assay [3], -0.434; in [4], -0.597; in assay [5] it was 0.963; in [6], 0.0278. Besides, the composite z-score with Lefty1 was 1.51; in assay [8] it was -0.719; in [10], -0.0713; in assay [15] it was -0.14; in [16], -0.278; with Torsin-1A (Homo sapiens) [17], 0.461. In addition, the figures for the composite z-score (with Torsin-1A (Homo sapiens) [18]; in assay [19]) were 0.512 and 1.63, respectively. Also, the z-score in assay [7] was 0.092; in assay [9] it was 0.119 (inactive); in [11], -0.0352 (inactive); in assay [12], -0.0287 (inactive); in [13], 0.126 (inactive); in assay [14], 1.3 (inactive).
Take `C=CCN1C(=O)[C@@]2(O[C@@H](CCO)[C@H]([Si](C)(C)c3ccc(OC)cc3)[C@H]2C)c2cc(NC(C)=O)ccc21`: the composite z-score in assay [1] is 1.48; in [2], 1.21; in assay [3], 0.0016; in assay [4], 0.818; in assay [5], 1.34; in assay [6], 1.45. For the same compound, the composite z-score with Lefty1 was 1.22; in [8], 0.948; in [10] it was 0.303; in assay [15] it was -0.0236; in assay [16] it was 0.0982; with Torsin-1A (Homo sapiens) [17], 0.31. For the same compound, the figures for the composite z-score (in the assay with Torsin-1A (Homo sapiens) [18]; in assay [19]) were 0.364 and 1.85, respectively. Also, the z-score in assay [7] was 0.921; in assay [9] it was -0.301 (inactive); in assay [11] it was -4.72 (inactive); in [12] it was 0.445 (inactive); in assay [13], 7.68 (inactive); in assay [14], 0.766 (inactive).
